An excerpt weighted towards active compounds, which were near 8% of everything screened.
KB-3-1 cytotox: kills parental KB-3-1 adenocarcinoma cells; AID 1347075; KB-3-1 viability, CellTiter-Glo ATP luminescence, 72 h; hit rate 1.4% among 400,000; Potency, µM (series often up to 46.1 µM), hits mostly cytotoxic; also: nearly all actives have a fitted effect of over 60% in size
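Multi-concentration cytotoxicity screen in KB-3-1 cells grown in DMEM lacking phenol red with 10% FBS. After 72 h at 37 °C with compound, ATP-dependent luminescence was recorded.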
MCF10A rerep: inducers of DNA re-replication in MCF 10A breast cells. MCF 10A DNA re-replication, Hoechst nuclear intensity, 48 h. Potency, µM (series often up to 46.1 µM), actives largely listed as activators. hit rate 2.9% among 350,000. AID 624296; also: nearly all actives have a fitted effect of over 50% in size
HT1080NT lethal: kills 2HG-producing HT-1080-NT fibrosarcoma cells; HT-1080-NT fibrosarcoma viability, CellTiter-Glo ATP luminescence, 48 h; Potency, µM (top dose mostly 46.1 µM), most hits filed as cytotoxic; hit rate 1.6% among 360,000; AID 686970;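 also: NT is the 2HG producing partner of a matched IDH1 knockdown line; nearly all actives have a fitted effect of over 55% in size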
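HT-1080-NT fibrosarcoma cells (2HG-overproducing), 750 cells/well in RPMI with 5% FBS, dosed after 2 h and incubated 48 h at 37C. CellTiter-Glo luminescence normalized to DMSO and no-cell wells; concentration-response curves fitted and classed.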
SW480 rerep: DNA re-replication induction in SW480 cells; Potency, µM (top dose mostly 46.1 µM), hits mostly activators; SW480 DNA re-replication, Hoechst DNA content imaging, 48 h; hit rate 1.8% among 340,000; AID 624297; also: nearly all actives have a fitted effect of over 55% in size
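Image-based read-out: total Hoechst fluorescence of nuclei (405 nm excitation, 500-530 nm emission), with hits raising the fraction of high-intensity nuclei. SW480 colon cells incubated 48 hr with compounds at 37 C.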
HT1080 IDH1KD tx: HT-1080 IDH1 knockdown cell toxicity (counter line); hit rate 2% among 360,000; Potency, µM (top dose mostly 46.1 µM), actives largely listed as cytotoxic; AID 686971; HT-1080 IDH1 knockdown viability, ATP luminescence, 48 h
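After a 2 h attachment period, IDH1KD HT-1080 cells took pin-transferred compound for 48 h at 37 °C; ATP-based luminescence after 10 min room-temperature reagent incubation reported viability.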
KB-V1 MDR tox: KB-V1 MDR subline cytotoxicity; KB-V1 MDR cells viability, CellTiter-Glo, 72 h; Potency, µM (highest dose often 46.1 µM), hits mostly cytotoxic; hit rate 3.4% among 400,000; AID 1347076; also: nearly all actives have a fitted effect of over 60% in size
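KB-V1 cells (P-gp-expressing MDR subline of KB-3-1) in phenol-red-free DMEM with 10% FBS were exposed to library compounds over a concentration series for 72 h at 37 degrees C. Viability read by CellTiter-Glo luminescence; concentration-effect curves fitted after normalization.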
A number is an active result; n = inactive; u = inconclusive; x = not tested or not shown; [ ] = remark or other dose. Calls follow the shape of the dose curve; as a rule, active = well fitted curve in the direction sought with a large enough effect; inconclusive = small, poorly fitted or top-dose-only effect, or another doubt; inactive = no such curve, though single readings can be large; an effect the other way counts as inactive or inconclusive.

SMILES	KB-3-1 cytotox	MCF10A rerep	HT1080NT lethal	SW480 rerep	HT1080 IDH1KD tx	KB-V1 MDR tox
Cc1cc([N+](=O)[O-])nn1CCCC(=O)N1CCN(c2ccc(F)cc2)CC1	n	n	n	n	n	18µM
CC(C)(C)OC(=O)NCCCCCNC(=O)c1nc[nH]c1C(=O)NCCCCCNC(=O)OC(C)(C)C	u	u	n	n	n	u
CCOCCCNC(=O)CN1C(=O)c2c(c3ccccc3n2C)C1c1ccc(OC)cc1 (stereo not given)	n	x	x	x	x	n
CC1CCCN(C(=O)CCCn2c(=S)[nH]c3ccccc3c2=O)C1 (stereo not given)	n	u	n	n	n	8.2µM
COc1ccc(C2NC(=S)NC(C)=C2C(=O)Nc2ccccn2)cc1OC (stereo not given)	n	u	n	n	n	n
CN(C)S(=O)(=O)c1ccc2c(c1)N(CC(=O)N1CCC(C(N)=O)CC1)CCS2	n	x	x	x	x	n
Cc1ccc(S(=O)(=O)c2ncccc2[N+](=O)[O-])cc1	u	5.8µM	9.2µM	12µM	23µM	u
N/C(=N\O)c1cn(Cc2ccccc2Cl)c2ccccc12	n	n	u	n	n	n
Cc1cc2c(cc1C)NC(CC(=O)Nc1ccccc1SC(F)(F)F)C(=O)N2 (stereo not given)	n	x	x	x	x	n
COc1ccc2c(c1)[C@H]1[C@H](CO2)[C@H](c2ccccc2)[C@]2(C)C(=O)Nc3cc(Cl)ccc3C(=O)N12	n	16.4µM	n	u	n	n
CC(=O)c1cc(C(=O)N2CCc3c([nH]c4ccccc34)C2C2CCCCC2)[nH]n1 (stereo not given)	n	1.5µM	n	n	n	u
COc1ccc(-c2ccc3c(c2)c(-c2cccs2)c(-c2cc(OC)cc(OC)c2)n3C)cc1	n	n	n	n	n	n
CNC(=S)N(CCc1ccc(S(N)(=O)=O)cc1)C1CC(=O)N(c2ccccc2F)C1=O (stereo not given)	u	n[9.22 µM]	n	5.8µM	n	n
COc1ccc2oc(=Nc3cc(F)ccc3F)c(C(N)=O)cc2c1	7.3µM	u	u	u	u	u
Cc1cc2[nH]c(=S)[nH]c2cc1C	u	n	n	n	n	n
O=S1(=O)C=C(SCc2ccccc2)Nc2ccccc21	u	n	n	n	n	18µM
O=C(Nc1ccc(F)c(Cl)c1)N1CC=C(c2c[nH]c3ccccc23)CC1	n	x	x	x	x	n
N#CC1CN(Cc2ccccc2)CN(Cc2ccccc2)C1	n	15µM	n	u	n	n
NC(=S)n1[nH]c(-c2ccc([N+](=O)[O-])cc2)c(N=Nc2cccc(Cl)c2)c1=O	20.6µM	u	u	n	u	u
CCN(CC)c1ccc(S(=O)(=O)N2CCOCC2)cc1NC(=O)CN1CCc2ccccc2C1	n	n	n	n	u	u
O=C(CCCCCn1c(=S)[nH]c2ccc(N3CCOCC3)cc2c1=O)NCc1ccc(Cl)cc1	u	6.5µM	n	u	n	n
CC(=NNC(=O)c1ccncc1)c1ccc2ccccc2c1O	u	18µM	u	2.3µM	5.8µM	u
NC(=O)c1cc(Cc2ccccc2)sc1NC(=O)c1ccco1	u	u	u	n	u	9.2µM
COc1ccc(S(=O)(=O)N(CC(=O)N2CCOCC2)Cc2ccccc2)cc1C	n	n	n	n	n	2.9µM
NC[C@H](Cc1ccccc1)NCCCCC1CCCCC1	n	n	n	n	n	n
SMILES	KB-3-1 cytotox	MCF10A rerep	HT1080NT lethal	SW480 rerep	HT1080 IDH1KD tx	KB-V1 MDR tox
O=C(c1ccco1)n1nc(-c2ccccc2)nc1NCc1ccc(F)cc1	n	x	x	x	x	n
Cc1ccc(-c2nn(-c3ccccc3)cc2CN(Cc2ccccc2)C(=O)c2ccco2)o1	u	16µM	u	u	u	u
Cc1cccnc1C(NC(=O)C1CCN(CCCc2ccccc2)CC1)c1ccc(Cl)cc1 (stereo not given)	n	x	26µM	x	u	n
Cc1[nH]c2ccccc2c1C(=O)CN1C(=O)C(=O)N(CCC2=CCCCC2)C1=O	n	n	n	n	n	n
Cc1ccc(C)c(NC(=O)CSc2nc3nc(-c4cccs4)cc(C(F)(F)F)c3c(=O)[nH]2)c1	n	21µM	u	n	u	n
COc1ccc(C(=O)Nc2cccnc2Sc2ccc(Cl)cc2)cc1	n	n	n	n[9.22 µM]	n	n
COC(=O)C1=C(C)N(C)C(C)=C(C(=O)OC)C1c1ccc(Cl)cc1	u	n	n	n	n	n

Screens from PubChem.
